Assay outcomes from PubChem BioAssay.
rCAG RNA binder: r(CAG) repeat RNA binding; TO-PRO-1 dye displacement fluorescence; inhibition, % at 3 µM; 370,000 compounds, 1.3% hits; AID 651821;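 active = inhibition above the plate cutoff, the mean of all test compounds on that plate plus 3 SD, cut at about 35% in these data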;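 also: higher means more dye released from RNA so lower well fluorescence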
PAFAH1B2 inh: PAFAH1B2 (human) inhibition. P68402. recombinant PAFAH1B2, FP-rhodamine activity probe, fluorescence polarization. inhibition, % at 3.39 µM. 340,000 compounds, 1.2% hits. AID 492953;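 active = inhibition above the mean of all tested compounds plus 3 SD, cut at about 24% in these data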
Target sequence (P68402 whole entry, looked up): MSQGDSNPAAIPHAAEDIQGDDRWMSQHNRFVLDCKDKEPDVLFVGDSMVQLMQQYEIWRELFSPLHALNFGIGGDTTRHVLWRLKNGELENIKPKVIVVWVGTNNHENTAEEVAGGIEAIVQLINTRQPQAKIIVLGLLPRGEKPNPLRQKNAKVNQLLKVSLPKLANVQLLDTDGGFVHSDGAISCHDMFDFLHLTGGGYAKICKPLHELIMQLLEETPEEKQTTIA
ZTA counter: counter-screen for EBNA-1 inhibitors: inhibitors of Epstein-Barr virus ZTA; P03206; ZTA-DNA binding, fluorescence polarization; inhibition, % at 11 µM; 320,000 compounds, 0.15% hits; in the data active = inhibition above about 33%
Target sequence (P03206 whole entry, looked up): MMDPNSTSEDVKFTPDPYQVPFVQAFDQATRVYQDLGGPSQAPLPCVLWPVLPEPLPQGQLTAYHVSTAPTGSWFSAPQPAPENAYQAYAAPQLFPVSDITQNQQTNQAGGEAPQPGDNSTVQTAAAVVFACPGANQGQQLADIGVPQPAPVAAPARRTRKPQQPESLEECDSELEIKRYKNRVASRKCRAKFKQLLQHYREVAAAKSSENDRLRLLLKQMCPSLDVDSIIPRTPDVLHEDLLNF
PAFAH2 inh: PAFAH2 (human) inhibition | recombinant PAFAH2, FP-rhodamine activity probe, fluorescence polarization | inhibition, % at 3.39 µM | 340,000 compounds, 0.99% hits;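 active = inhibition above the mean over all tested compounds plus 3 SD, cut at about 30% in these data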;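 also: inhibitors block probe labeling of enzyme so polarization drops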
PAFAH1B3 inh: inhibitors of human PAFAH1B3; 340,000 compounds, 0.28% hits; inhibition, % at 3.39 µM; Q15102; recombinant PAFAH1B3, FP-rhodamine probe, fluorescence polarization;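 active = inhibition above the screen-wide average of all tested compounds plus 3 SD, cut at about 25% in these data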
EBNA-1 inh: blocks EBNA-1 binding to DNA; EBNA-1 DNA binding, fluorescence polarization; inhibition, % at 14.8 µM; 300,000 compounds, 0.34% hits; in the data active = inhibition above about 28%
Each line names hits and unclear results; the compound was inactive in the other large screens. The list is not random: actives were taken first. Their share in the collection is about 2.9%.

O=C(COc1ccccc1/C=C1/NC(=O)NC1=O)Nc1ccccc1	none
CC[C@@]1(c2ccc(C)cc2)C(=O)N(C(=O)OC)N1C(=O)OC	none (no result: PAFAH1B2 inh, ZTA counter, PAFAH2 inh, PAFAH1B3 inh, EBNA-1 inh)
O=C(O)c1cc(N/N=C/c2ccc(N3CCOCC3)s2)ccc1Cl	rCAG RNA binder 75
Cc1ccc(S(=O)(=O)N2[C@@H](c3ccccc3)C(C(=O)O)=CC[C@H]2c2cccc(C)c2)cc1	PAFAH1B2 inh 38
CC(=O)Nc1ccc(S(=O)(=O)NCCc2c[nH]c3ccc(C)cc23)cc1	none (no result: ZTA counter, EBNA-1 inh)
C/C=C/C(=O)N1CCC(C(=O)NC2CCCc3ccccc32)CC1 (stereo unspecified)	none (no result: PAFAH1B2 inh, ZTA counter, PAFAH2 inh, PAFAH1B3 inh, EBNA-1 inh)
O=C(O)COc1ccc(Br)cc1/C=C1/SC(=O)N(CC(=O)N2CCCC2)C1=O	none
Oc1ccc(CNc2ccc(F)cc2)c2cccnc12	none
Cc1cc(NC(=O)CCC(=O)N(c2ccccc2)C2(C(=O)NC3CCCCC3)CCCC2)no1	PAFAH1B2 inh 26.0
CCOc1ccc(/C=C2\CCCc3c2nc2ccccc2c3C(=O)O)cc1OC	PAFAH1B3 inh 28 (no result: rCAG RNA binder)
COCCOC(=O)c1c(NC(=O)CNCc2ccco2)sc(C(N)=O)c1C	none
COc1cc2[nH]c(=S)n(Cc3ccccc3)c(=O)c2cc1OC	none
COC(=O)[C@H](C(C)C)N1CCc2nnn(CC3CCCCC3)c2-c2cc(F)ccc2S1(=O)=O	none (no result: PAFAH1B2 inh, ZTA counter, PAFAH2 inh, PAFAH1B3 inh, EBNA-1 inh)
CCOC(=O)C1Nc2ccc(C)cc2C2C=CCC12 (stereo unspecified)	none
CCn1c(SCC(=O)N(C)C)nc2cc(S(=O)(=O)N3CCOCC3)ccc21	PAFAH1B2 inh 78
O=C(Nc1ccccc1C(=O)O)c1cc(S(=O)(=O)N2CCCCCC2)ccc1Cl	rCAG RNA binder 58
CCN(CC)C(=O)CC[C@H]1CC[C@]2(CCCN(c3ccccc3)C2)O1	none (no result: PAFAH1B2 inh, ZTA counter, PAFAH2 inh, PAFAH1B3 inh, EBNA-1 inh)
O=C(COC(=O)C1(c2ccc(F)cc2)CCCC1)N1CCN(C(=O)c2ccco2)CC1	PAFAH1B2 inh 33.4
CN(C)/C=C(\C=O)c1onc(-c2ccccc2Cl)c1C#N	PAFAH2 inh 32.8
O=S(=O)(c1ccc(Cl)cc1)N1CCN(c2ccc(N3CCOCC3)nn2)CC1	PAFAH1B2 inh 26
Cc1onc(-c2ccc(Cl)cc2)c1-c1ccnc(SCC(=O)Nc2ccc(C(C)C)cc2)n1	PAFAH1B2 inh 30
COc1ccc(N(CC(=O)NCCSc2ccc(C)cc2)S(=O)(=O)c2ccccc2)c(OC)c1	PAFAH1B2 inh 26.6
Cc1cccc(CSc2nc3c(c(=O)[nH]2)CCCC3)c1	PAFAH2 inh 46
CC[C@@H]1C=C(C(=O)O)[C@H](c2cccc(C)c2)N1S(=O)(=O)c1ccc(C)cc1	none (no result: ZTA counter, EBNA-1 inh)
Cn1cnc(S(=O)(=O)N2CCN(c3ccc(Cl)cc3)CC2)c1	PAFAH1B2 inh 28
O=c1[nH]c(SCc2cccc(Cl)c2)nc2c1CCCC2	PAFAH2 inh 33
CC1C2(C)OC(=N)C(C#N)(C(C)O2)C1(C#N)C#N (stereo unspecified)	PAFAH1B2 inh 53, PAFAH2 inh 75, PAFAH1B3 inh 60 (no result: rCAG RNA binder)
CC(C)NC(=O)C1(C)CN(S(C)(=O)=O)CC(=O)N1CCc1ccccc1 (stereo unspecified)	none (no result: PAFAH1B2 inh, ZTA counter, PAFAH2 inh, PAFAH1B3 inh, EBNA-1 inh)
CCN1/C(=C/C=C/c2oc3ccc4ccccc4c3[n+]2CC)Oc2ccc3ccccc3c21	EBNA-1 inh 28.7 (no result: rCAG RNA binder, PAFAH1B2 inh, PAFAH2 inh, PAFAH1B3 inh)
Cc1ccc(CSCCNS(=O)(=O)c2ccc(C)cc2)cc1	PAFAH1B2 inh 25
COC(=O)c1ccccc1S(=O)(=O)NNC(=O)C12CC3CC(CC(C3)C1)C2	PAFAH1B2 inh 24.2, PAFAH2 inh 79.6 (no result: ZTA counter, EBNA-1 inh)
COc1ccccc1OCCOc1ccc(/C=C2\C(=N)N3N=C(S(C)(=O)=O)SC3=NC2=O)cc1	none
O/N=C/c1cc(Br)ccc1OCc1ccccc1F	none
COc1ccc(CCNC(=O)COC(=O)/C=C/c2ccc3c(c2)OCO3)cc1OC	none (no result: ZTA counter, EBNA-1 inh)
N#Cc1c(N)[nH]c(C(=O)c2ccccc2)c1-c1ccc(Br)cc1	none (no result: PAFAH1B2 inh, ZTA counter, PAFAH2 inh, PAFAH1B3 inh, EBNA-1 inh)
O=C(O)C1Nc2c(Cl)cc(Cl)cc2C2C=CCC12 (stereo unspecified)	PAFAH1B2 inh 36, PAFAH2 inh 82 (no result: rCAG RNA binder)
COc1cc([N+](=O)[O-])c(OC)cc1Nc1ccccc1C(=O)O	none (no result: PAFAH1B2 inh, ZTA counter, PAFAH2 inh, PAFAH1B3 inh, EBNA-1 inh)
